{"source": "PubChem BioAssay (Tox21)", "note": "Inconclusive results are not listed. Unmarked numbers belong to inactive results. Calls of active or inactive are those of the source. Calls follow the shape of the dose curve; as a rule, active = well fitted activation curve with a large enough effect in the signal ratio in the repeat runs (not every such curve was filed as active); inconclusive = weak or mixed curves; inactive = flat fitted curve, though single readings scatter; the % refers to the signal ratio. % is scaled to controls: 0 for no effect and ±100 for the full control effect."}
{"experiment": "qHTS assay to identify small molecule agonists of the TGF-beta/Smad signaling pathway (AID 1346859)", "conditions": "SBE-bla HEK293T, TGF-beta/Smad beta-lactamase reporter, 5 h; series mostly up to 76.8 µM; activation: at the top concentration", "description": "U.S. Tox21 Program National Center for Advancing Translational Sciences [NCATS] NIH Chemical Genomics Center [NCGC] U.S. Environmental Protection Agency [EPA] National Institutes of Environmental Health Sciences [NIEHS] National Toxicology Program [NTP] U.S. Food and Drug Administration [FDA] Tox21 Assay Overview: Transforming growth factor beta (TGF-beta) superfamily consists of a large number of structurally related dimeric proteins that act as hormones or local mediators in regulating a wide range of biological functions. This superfamily includes TGF-betas themselves, the bone morphogenetic proteins (BMPs) and the activins. These ligands induce oligomerization of serine/threonine receptor kinases and phosphorylate the cytoplasmic signaling molecules of Smad protein family. CellSensor SBE-bla HEK 293T cell line (Life Technologies, Carlsbad, CA), responsive to TGF-beta was used to screen Tox21 10K compound library for identification of agonists/antagonists of the Smad signaling pathway. This cell line contains a beta-lactamase reporter gene under control of the Smad binding element (SBE) stably integrated into HEK 293T cells.\nTox21 Assay Protocol Summary: SBE-bla HEK 293T cells were dispensed at 4,000/well in 6 uL of assay medium into black wall/clear-bottom 1536-well plates using a Multidrop Combi (ThermoFisher Scientific, Waltham, MA) dispenser. After the assay plates were incubated at 37 C and 5% CO2 for an overnight, 23 nL of compounds dissolved in DMSO, positive controls or DMSO only was transferred to the assay plate by a Pintool station (Kalypsys, San Diego, CA). The assay plates were incubated at 37 C and 5% CO2 for 5 hr. One uL of LiveBLAzer B/G FRET substrate (Life Technologies) was added using a Flying Reagent Dispenser (Aurora Discovery, San Diego, CA) and the plates were incubated at room temperature for 2 hr. Fluorescence intensity (405 nm excitation, 460 nm and 530 nm emissions) was measured using an Envision plate reader (PerkinElmer, Shelton, CT)."}
{"smiles": "c1ccc(N=NNc2ccccc2)cc1", "outcome": "inactive"}
{"smiles": "C#CC1(O)CCCCC1", "activation": "1.69%"}
{"smiles": "CN=C=O", "activation": "-5.27%"}
{"smiles": "C[N+]1(C)[C@@H]2CC[C@H]1CC(OC(=O)C(CO)c1ccccc1)C2", "note": "(stereo not given in full)", "activation": "6.47% [at 35.3 µM]"}
{"smiles": "Brc1ccc(Oc2ccc(Br)cc2Br)c(Br)c1", "activation": "-3.9%"}
{"smiles": "ClC(Cl)C(Cl)(Cl)Cl", "activation": "-1.79%"}
{"smiles": "CC[C@]1(O)CC[C@H]2[C@@H]3CCC4=CCCC[C@@H]4[C@H]3CC[C@@]21C", "activation": "2.62% [at 35.3 µM]"}
{"smiles": "O.O.O.O=C([O-])[C@H]([O-])[C@@H]([O-])C(=O)[O-].O=C([O-])[C@H]([O-])[C@@H]([O-])C(=O)[O-].[K+].[K+].[Sb+3].[Sb+3]", "activation": "3.89%"}
{"smiles": "Nc1cc(Cl)ccc1Cl", "activation": "3.03%"}
{"smiles": "Oc1ccc([C@H]2CNCc3c2ccc(O)c3O)cc1O", "activation": "2.3% [at 35.3 µM]"}
{"smiles": "C=Cc1cccc(CCl)c1", "activation": "0.737% [at 200 µM]"}
{"smiles": "CC1(C)[C@H](/C=C2\\CCSC2=O)[C@@H]1C(=O)OCc1coc(Cc2ccccc2)c1", "activation": "0.83%"}
{"smiles": "CC1(C)C(C=C(Cl)Cl)C1C(=O)OC(C#N)c1ccc(F)c(Oc2ccccc2)c1", "note": "(stereo not given)", "activation": "3.39%"}
{"smiles": "CCCCCON=O", "activation": "-0.323%"}
{"smiles": "CNC(C)(C)Cc1ccccc1", "activation": "1.32% [at 35.3 µM]"}
{"smiles": "CN1C(=O)[C@@H](NC(=O)c2cc3ccccc3[nH]2)N=C(c2ccccc2)c2ccccc21", "activation": "5.03% [at 35.3 µM]"}
{"smiles": "COC(=O)N(OC)c1ccccc1COc1ccn(-c2ccc(Cl)cc2)n1", "activation": "6.89%"}
{"smiles": "CCN(CC)C(=S)S", "outcome": "inactive"}
{"smiles": "COc1ccc2c(c1OC)C(=O)O[C@@H]2[C@H]1c2cc3c(cc2CCN1C)OCO3", "activation": "2.65%"}
{"smiles": "Cc1cc(C2CC2)nc(Nc2ccccc2)n1", "activation": "-5.05%"}
{"smiles": "Oc1cc(Cl)cc(Cl)c1", "activation": "0.622%"}
{"smiles": "O=[N+]([O-])c1ccc(CCl)cc1", "activation": "2.31%"}
{"smiles": "O=C(N[C@H]1N=C(c2ccccc2F)c2cccc3c2N(CC3)C1=O)c1cc2ccccc2[nH]1", "activation": "-1.47% [at 35.3 µM]"}
{"smiles": "CC(C)N(C(=O)SC/C(Cl)=C/Cl)C(C)C", "activation": "1.38%"}
{"smiles": "COc1ccc2c3c1O[C@H]1[C@H](O)CC[C@H]4[C@@H](C2)N(C)CC[C@@]341", "activation": "0.908%"}
{"smiles": "Clc1c(Cl)c(Cl)c(Cl)c(Cl)c1Cl", "activation": "-0.619% [at 6.97 µM]"}
{"smiles": "CSSC", "activation": "-0.871%"}
{"smiles": "COP(=O)(OC)Oc1ccc([N+](=O)[O-])cc1", "activation": "13.6%"}
{"smiles": "Nc1c(Cl)c(Cl)c(Cl)c(Cl)c1Cl", "activation": "4.32%"}
{"smiles": "CC(=O)C(Cl)C(=O)N(C)C", "note": "(stereo not given)", "activation": "-0.163%"}
{"smiles": "BrCCCBr", "activation": "3.51%"}
{"smiles": "CC1=C2C[C@H]3[C@@H](CC=C4C[C@@H](O)CC[C@@]43C)[C@@H]2CC[C@]12O[C@@H]1C[C@H](C)CN[C@H]1[C@H]2C", "activation": "1.53% [at 35.3 µM]"}
{"smiles": "CCNS(=O)(=O)C(F)(F)C(F)(F)C(F)(F)C(F)(F)C(F)(F)C(F)(F)C(F)(F)C(F)(F)F", "activation": "0.269%"}
{"smiles": "Cc1ccn2nc(S(=O)(=O)Nc3c(F)cccc3F)nc2n1", "activation": "-0.386%"}
{"smiles": "Oc1ccc(Cl)c(Cl)c1", "activation": "0.787%"}
{"smiles": "O=C(Cl)c1ccccc1F", "activation": "-2.26%"}
{"smiles": "CCCCCCCc1ccc(O)cc1", "activation": "4.41%"}
{"smiles": "S=C=Nc1ccccc1", "activation": "3.99%"}
{"smiles": "C[C@]12CC[C@H]3[C@@H](CCC4=CC(=O)CC[C@@H]43)[C@@H]1CC[C@@H]2OC(=O)CCc1ccco1", "activation": "1.29% [at 35.3 µM]"}
{"smiles": "CCOP(=S)(OCC)SC(CCl)N1C(=O)c2ccccc2C1=O", "note": "(stereo not given)", "activation": "-5.32%"}
